Consider 68 compounds from ChEMBL document CHEMBL4513216, “Probing the Open Global Health Chemical Diversity Library for Multistage-Active Starting Points for Next-Generation Antimalarials” (ACS Infect Dis, 2020).

The campaign covered roughly 68,000 compounds. About 2,700 (4%) showed an effect of 50% or more. Shown is part of a subset that was picked to be rich in strong results.

This assay deals with Plasmodium berghei. Briefly: Screen against P. berghei liver stage (PbLuc), transformed with Luciferase, at 2uM. The conditions noted are these: tested at 2 uM. The format is functional, HepG2.
As for `Cc1cc(C)n(C2CCCN(C(=O)c3ccc(N(C)C)nc3)C2)n1` (stereo not drawn), the INHIBITION was determined as -35.65%. For `CC(=O)N(Cc1ncc(C)o1)C1CCN(Cc2noc(C)n2)C1` (stereo not drawn) the value was 71.13%. For `Cc1nn(C)c2ncnc(N3CCCC(OCc4ccccn4)C3)c12` (stereo not drawn), the INHIBITION is given as 10.23%. As for `O=S(=O)(CC1CC1)c1ncc(CN2CCOCC2)n1CC1CCCO1` (stereo not drawn), the figure is 3.49%; as for `CCN1c2ccc(-c3cncn3CC(=O)NC(C)(C)C)cc2CC1C` (stereo not drawn), 51.57%; as for `Cn1cc(C(=O)NC2CCCC2)c(-c2cccnc2)n1`, -18.81%.

Regarding `Cc1ccc(NS(=O)(=O)c2cc3c(c(C(=O)O)c2)OCCO3)cc1C`, the INHIBITION is -19.1%. As for `NS(=O)(=O)CCN1CCOC(c2ccsc2)C1` (stereo not drawn), the figure is -10.36%; as for `CC1CCN(Cc2cnc(S(=O)(=O)CC3CC3)n2CC2CCCO2)CC1` (stereo not drawn), -14.32%; as for `CC(C)NC(=O)N1CCCC(c2nnc(CN3CCOCC3)n2C)C1` (stereo not drawn), 10.02%. For `O=C(O)C(c1ccc2c(c1)OCO2)N1CCCC1` (stereo not drawn) the value was 4.53%. For `CC(C)CN1CCN(C(=O)Nc2cc(C(F)(F)F)c[nH]c2=O)CC1`, the INHIBITION is listed as 54.85%. For `CCc1n[nH]c(C2CN(C(=O)CCn3ccccc3=O)CCO2)n1` (stereo not drawn) the value was -27.5%; for `Cn1ccnc1-c1cnn(CC(=O)Nc2ccnn2C)c1`, 35.13%. `CN1C(=O)CC(c2cnn(C)c2)C12CCN(C(=O)c1ccnnc1)CC2` (stereo not drawn): the INHIBITION is recorded as -26.73%. For `CS(=O)(=O)N1CCC2(CC1)COC(COc1ccccn1)C2` (stereo not drawn) the value was 46.32%; for `COc1ncc(C2CC(=O)NCc3nc4ccccn4c32)cn1` (stereo not drawn), -36.24%. As for `CCc1cc(NCCNC(C)=O)nc(N2CCCC2)n1`, the figure is -36.65%; as for `CC(C)NC(=O)C1CN(C(=O)c2ccccc2)CC12CCOCC2` (stereo not drawn), 34.48%.

As to `CN(C)c1cc(CNC(=O)c2ccccc2S(C)(=O)=O)ccn1`, the INHIBITION is reported as -33.95%. As for `CN(C)CCC1CCCCN1Cc1cnc(-c2ccccn2)nc1` (stereo not drawn), the figure is 53.12%; as for `Cc1ccc(OC2(C(=O)NC(C)Cc3ccsc3)CCNCC2)cc1` (stereo not drawn), 26.35%. For `CCOCCN1C[C@H](C(=O)Nc2cccnc2)[C@@H]2CCO[C@@H]2C1` the value was 8.18%; for `COCCN1CCC2(CC1)CN(CCn1cccn1)C(=O)CO2`, 20.2%; for `Cc1ccc(C(=O)N2C[C@H]3CN(Cc4csc(C)n4)C[C@H]3C2)cn1`, 5.38%. As for `Cc1cn[nH]c1C1CCCCN1C(=O)CCc1c(C)n[nH]c1C` (stereo not drawn), the figure is 5.34%; as for `CC(Cn1cncn1)NC(=O)NCC(C)(C)Cc1ccccc1` (stereo not drawn), 46.98%. Take `CN(Cc1c(F)cccc1Cl)C(=O)Nc1cnn(CC(N)=O)c1`: the INHIBITION is given as 11.07%. With `CCc1nc(C2CCCN(C(=O)c3ccc(OC(C)C)nc3)C2)no1` (stereo not drawn), the INHIBITION is listed as 54.92%.

As for `CN(C)C(=O)N1CCN(C)c2ncccc2C1`, the INHIBITION is listed as 47.25%. As for `CCNC(=O)[C@@H]1C[C@@H](NC(=O)c2ccc(C#N)cc2)CN1CCCSC`, the figure is 22.89%; as for `CC(NC(=O)NCCS(C)(=O)=O)c1ccc2c(c1)CCC(=O)N2` (stereo not drawn), 60.13%; as for `CN(Cc1ccccc1CN1CCCC1)C(=O)c1c[nH]c(=O)[nH]1`, 0.31%. As for `CN(C)C[C@]12COC[C@H]1CN(C(=O)Cc1ccc3c(c1)OCO3)C2`, the INHIBITION is on record as -2.21%.

As to `Cc1cc(C(=O)N2CCCC(c3noc(C)n3)C2)[nH]n1` (stereo not drawn), the INHIBITION is 45.75%. For `COc1ccc(CNC(=O)N2CCCC(Nc3ccccc3)C2)cn1` (stereo not drawn) the value was 17.48%. As for `Cc1cc(CN(C)C(=O)NCc2ccccn2)no1`, the figure is 26.62%; as for `CN1CCN(C(=O)N2CCCC2)Cc2cccnc21`, 52.3%; as for `COC(=O)c1cccc(C(=O)N2CCN(C(=O)N(C)C)CC2(C)C)c1`, 7.42%. As for `CC(=O)N(Cc1ncc(C)o1)C1CCN(Cc2ccncc2Cl)C1` (stereo not drawn), the figure is 53.72%; as for `O=C(C1CCCC1)N1CCCC1c1nnc2n1CCCCC2` (stereo not drawn), -15.83%. As to `CCc1nc(C2CCCN2CCCSC)no1` (stereo not drawn), the INHIBITION turned out to be 55.92%. Regarding `COc1ccc(C(=O)N2CCCCC2c2ccccn2)c(OC)n1` (stereo not drawn), the INHIBITION is on record as 21.05%. For `CCNC(=O)[C@@H]1C[C@@H](NC(=O)c2ccsc2)CN1CCCSC` the value was 68.61%; for `Cn1cc(S(=O)(=O)NCc2ccsc2)cn1`, -18.65%; for `Cc1nc(C(C)Nc2nc3c(s2)c(C)nn3C)n[nH]1` (stereo not drawn), 5.48%. With `COc1cc(CNC(=O)Nc2nnc(C(F)(F)F)s2)ccc1O`, the INHIBITION came to 45.4%. As for `CC1CN(C(=O)Nc2cc(C(F)(F)F)c[nH]c2=O)CCO1` (stereo not drawn), the figure is 28.39%; as for `Cc1cn(CC(=O)Nc2cc(C(C)(C)C)nn2C)cn1`, 53.66%; as for `CN(Cc1noc2c1CCCC2)C(=O)C1CCOc2ccccc2C1` (stereo not drawn), 8.89%. For `N[C@@H]1c2ccccc2C2(CCN(c3ncccc3C(F)(F)F)CC2)[C@H]1O` the value was -7.99%; for `CC(C)OCCCN1CCCC(c2nc3ccccc3n2C(C)C)C1` (stereo not drawn), -25.8%; for `CS(=O)(=O)NC(=O)c1cnc2c(cnn2C2CCCC2)c1`, 64.35%. For `CC(C)CN1CCC2(CC1)CN(C(=O)C(C)C)C2` the value was 16.12%; for `O=c1ccc2c(n1CC1CC1)CCC(NCc1cccs1)C2` (stereo not drawn), -26.76%. As to `Cc1nc(O)c2nnn(C[C@H]3CCCN3C(=O)C3CCCC3)c2n1`, the INHIBITION was found to be 50.32%. For `CNC(=O)[C@@H]1C[C@H](N)CN1S(=O)(=O)c1cc(Cl)c(Cl)s1` the value was 18.19%; for `CC(NCc1ccccn1)c1cc2c(cc1Br)OCCO2` (stereo not drawn), 8.93%; for `COCc1cncc2c1CCN(Cc1cnn(C)c1)C2`, 53.98%. As for `Cc1nnc(CN2C[C@H](NC(=O)C3CCOCC3)[C@@H](C(C)C)C2)s1`, the figure is -29.43%; as for `COc1ccc(N2CCN(CC[C@H](O)c3ccccc3)CC2=O)cc1`, 17.28%; as for `CNC(=O)Nc1cc(-c2ccccc2C)nn1CCO`, -3.51%. As for `CC(c1cccc(-c2cn(Cc3ccoc3)nn2)c1)N(C)C` (stereo not drawn), the figure is 28.62%; as for `COCCCN1C(=O)CC(N2CCN(c3ccc(F)cc3)CC2)C1=O` (stereo not drawn), 1.37%. Take `CC(C)(CN)NS(=O)(=O)c1cccc(F)c1F`: the INHIBITION is -6.69%. Turning to `COc1cc(N2CCC3(CC2)CCN(c2cccnc2)C3=O)ncn1`, the INHIBITION is reported as 2.72%.

With `CCn1cc(CN2CCCN(C(=O)C3(C)CCOCC3)CC2)cn1`, the INHIBITION came out at -1.55%. As for `Cc1cnn(CC(C)Nc2nc(C)cc(N(C)C)n2)c1` (stereo not drawn), the figure is -28.68%.
